Bioassay records as filed in PubChem BioAssay.
TTR transcr act – TTR transcription activation, primary screen; SH-SY5Y TTR promoter Gaussia luciferase, luminescence; 100% = recombinant luciferase protein wells; activation, % at 16.7 µM; AID 1117267; 92,000 compounds, 1.3% hits;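 active = activation above the mean of all tested compounds plus 3 SD, cut at about 9.5% in these data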;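 also: cells exposed to compounds for one day before reading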
TTR inh HuH7 – counter-screen for TTR activators: TTR transcription inhibitors in HuH7 cells; shares compounds with TTR transcr act; HuH7 TTR promoter-Gaussia luciferase reporter, luminescence; inhibition, % at 16.7 µM; 1,100 compounds, 4% hits; AID 1117279;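 active = average inhibition above the solvent-only control wells' mean plus 3 SD, cut at about 15% in these data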;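 also: inhibitors lower well luminescence so higher value means more inhibition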
TTR up confirm – confirmation of human transthyretin transcription activators | shares compounds with TTR transcr act | SHSY5Y TTR promoter Gaussia luciferase, luminescence; 100% = purified Lucia enzyme wells, no cells | activation, % at 16.7 µM | 1,100 tested, under 10 active | AID 1117280;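 active = mean activation above a set limit taken from the earlier primary screen, cut at about 11% in these data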
A number is an active result; - = inactive. This is one part of a sample in which hits are shown more often than they occur.

SMILES | TTR transcr act | others
COc1cc(C(=O)N(Cc2ccccc2)c2cccc(C)c2)ccc1OC(F)F | -
COc1c2ccoc2c(OC[C@@H](OC(C)=O)C(C)(C)O)c2oc(=O)ccc12 | -
COc1ccc(NC(=O)CNC(=O)Cc2ccccc2)cc1 | -
Cn1ccs/c1=N\C(=O)Nc1ccccc1 | 51.7 | TTR inh HuH7=-;TTR up confirm=-
CNc1ccc(-c2cccc(CO)c2)cn1 | -
CC1C(=O)N(Cc2cn(CCC3OCCO3)nn2)CCS(=O)(=O)N1Cc1ccc(-c2ccncc2)cc1 (configuration not stated) | -
COc1ccc(CN(C2CC2)S(=O)(=O)c2ccccc2Br)cc1 | -
CN(C(=O)c1cccc(NC(=O)Cc2cccc(NC(=O)C3CCN(C(=O)CCc4ccccc4)CC3)c2)c1)C1CC1 | -
C=C(C)COc1cc2oc(=O)c(CC(=O)N3C[C@H]4C[C@@H](C3)c3cccc(=O)n3C4)c(C)c2cc1Cl | -
COC(=O)[C@H](CCSC)NC(=O)Nc1ccc(C(C)C)cc1 | -
CC(=O)Nc1ccc(SCC(=O)Nc2cc(C)on2)cc1 | -
CCCCOC(=O)C1=C(N)N2C(=O)C(C)SC2=C(C(=O)OCC)C1c1ccc(O)c(OC)c1 (configuration not stated) | -
COC(=O)[C@]12C[C@H](CC(=O)NCc3cccc4ccccc34)C(=O)N(Cc3ccc(Cl)cc3Cl)C1=C[C@H](C1CCCC1)O[C@@H]2C | -
Cc1cccc(NC(=O)NN2CCN(C)CC2)c1C | -
O=S(=O)(N[C@H]1CCCC[C@@H]1N1CCOCC1)c1ccc(Cl)cc1 | -
CC(=O)NC1(NC(C)=O)CCN(C)C(c2ccccc2)C1C (configuration not stated) | 15 | TTR inh HuH7=-;TTR up confirm=-
CSc1nnnn1-c1ccc(C(=O)O)cc1 | 18.9 | TTR inh HuH7=-;TTR up confirm=-
CCC(CO)Oc1cc(NCc2cc(C)cc(C)c2)c2ncn(C(C)C)c2c1 (configuration not stated) | 11 | TTR inh HuH7=-;TTR up confirm=-
O=C(NCCc1ccccc1F)C1CC(=O)N(c2ccc3c(c2)OCCO3)C1 (configuration not stated) | -
CCOc1ccccc1N1CCN(C(=S)NC(=O)C23CC4CC(CC(C4)C2)C3)CC1 | 9.7 | TTR inh HuH7=-;TTR up confirm=-
C[C@H](CO)N1C[C@H](C)[C@H](CN(C)C(=O)c2ccncc2)OCc2cnnn2CCCC1=O | 18 | TTR inh HuH7=-;TTR up confirm=-
CC1(C)O[C@@H](CC(=O)O)[C@]23CO[C@H](C(=O)[C@]4(C)C2CC[C@@]2(C)[C@H](c5ccoc5)OC(=O)C5O[C@]524)[C@@H]13 (some centres not stated) | 22 | TTR inh HuH7=-;TTR up confirm=-
COc1ccc(-c2nc3ccccc3c(=O)n2NC(=S)N(C)C)cc1 | -
O=C(C[C@H]1C[C@H]2c3cc(NC(=O)CC4CC4)ccc3O[C@H]2[C@H](CO)O1)NCc1ccccc1F | -
OCCCNc1ncnc2[nH]ncc12 | -
SMILES | TTR transcr act | others
C=CCn1c(-c2ccccc2)nc(=S)c2c1CCCC2 | 11.1 | TTR inh HuH7=-;TTR up confirm=-
COc1ccc(C2CC3CN(C4CCCCC4)C(=O)C3N2C)cc1 (configuration not stated) | -
NS(=O)(=O)c1ccc(CCNC(=O)C2CCCN2S(=O)(=O)c2cccc3nsnc23)cc1 (configuration not stated) | -
Cc1oc(-c2ccccc2)cc1C(=O)NC1CCN(Cc2ccccc2)CC1 | 9.8 | TTR inh HuH7=-;TTR up confirm=-
CN(C(=O)c1cccc(NC(=O)Cc2ccc(NC(=O)C3CCCN(C(=O)C4CCCCC4)C3)cc2)c1)C1CCC1 (configuration not stated) | -
C/C(=N\NC(=O)c1ccccn1)c1ccc(Cl)cc1 | -
C[C@H]1CN(S(=O)(=O)C(C)(C)C)[C@@H](CCO)/C1=C\CCO | -
CC1C(=O)N(Cc2cn(CCC3OCCO3)nn2)CCS(=O)(=O)N1Cc1ccc(-c2cccc(N(C)C)c2)cc1 (configuration not stated) | 36.9 | TTR inh HuH7=-;TTR up confirm=-
Cc1nn2cc(-c3cccc(Cl)c3)cnc2c1Cl | -
CC1CN(c2ccnc3cc(Cl)ccc23)CCN1C(=O)c1ccc(Cl)cc1 (configuration not stated) | -
COc1ccc(OCCNS(=O)(=O)c2ccccc2)cc1 | -
O=C(Nc1ccc(F)cc1)OCc1cn(Cc2ccc(F)c(F)c2)nn1 | -
COc1ccccc1CNC(=O)C1CCCN1S(=O)(=O)c1ccc2c(c1)C(C)(C)C(=O)N2C (configuration not stated) | -
CCOc1ccc(N2C(=O)CC(NCCc3ccncc3)C2=O)cc1 (configuration not stated) | -
O=C(Cn1nc(C(F)(F)F)c2c1CCCC2)NCc1ccco1 | 14 | TTR inh HuH7=-;TTR up confirm=-
CC1CN(Cc2ccccc2)c2nc3c(c(=O)n(CC(N)=O)c(=O)n3C)n2C1 (configuration not stated) | 13 | TTR inh HuH7=19;TTR up confirm=-
O=C(NCc1ccc(Cl)cc1)c1csc(-c2cccnc2)n1 | -
CCNC(=O)NC(=O)C(C)OC(=O)CNS(=O)(=O)c1c(Cl)cc(Br)cc1Cl (configuration not stated) | -
O=C1[C@H]2[C@@H](c3ccc(F)cc3)N3C(=O)N(c4cccc(Br)c4)C(=O)[C@@]3(Cc3ccccc3)[C@H]2C(=O)N1C1CCCCC1 | -
Cc1nn(CC(=O)OCC(=O)NC(C)c2ccccc2)c(C)c1[N+](=O)[O-] (configuration not stated) | -
O=[n+]1c2c(n([O-])c3c1CCCC3)CCCC2 | -
CCOC(=O)c1sc(N(Cc2ccccc2)C(=O)CCl)nc1C | -
CCN(CC)C(=O)C1=C(C)N(CCC2=CCCCC2)C(=O)C(CC(=O)NCCCCc2ccccc2)C1 (configuration not stated) | -
Cc1oc(=O)c(NC(=O)c2ccccc2)cc1C(C)O (configuration not stated) | -
COc1ccc(N2CCN(C(=O)c3ccc4c(c3)OCO4)CC2)cc1 | 20.9 | TTR inh HuH7=-;TTR up confirm=-
SMILES | TTR transcr act | others
C[C@H]1CC[C@@]2(O[C@@H](CCO)C[C@H](O)[C@H]2O)O1 | -
CC(C)CC(N)c1csc(Nc2cc(Oc3ccccc3)ncn2)n1 (configuration not stated) | -
O=c1c2c3c(sc2n2c(=S)[nH]nc2n1-c1ccccc1)CCC3 | -
C[C@H]1[C@@H](NC(=O)c2cccc(N(C)C)c2)CC[C@@]23CCCN2C(=O)CCC[C@@H]13 | -
Cc1ccc(C(=O)c2ccccc2C(=O)OCC(=O)Nc2cccc([N+](=O)[O-])c2)cc1 | -
COc1cccc(N(C)C(=O)[C@@H](C2CC2)[C@@H](O)c2ccc3ccccc3c2)c1 | -
Cc1ccc(S(=O)(=O)NOCc2ccccc2)cc1 | -
C[C@H]1C(=O)N2[C@@H](C[C@]3(c4c[nH]c5ccccc45)c4ccccc4N(S(=O)(=O)c4ccccc4)[C@H]23)C(=O)N1C | -
COC(=O)[C@@]12CCCCC=C1N(CCc1ccc(Cl)cc1)C(=O)[C@H]2CC(=O)NCCCCc1ccccc1 | -
CC12CC3CC(C)(C1)CC(C(=O)NC(=S)N1CCCCC1)(C3)C2 | 14 | TTR inh HuH7=-;TTR up confirm=-
CC(C)C[C@H]1CNC(=S)N1CC1CCCN1C[C@H](CC(C)C)N1C[C@H](Cc2ccc(O)cc2)N(CC2CCCCC2)C1=S (some centres not stated) | -
Cc1ccc(S(=O)(=O)N2c3ccccc3C[C@H]2CCC(=O)c2ccccc2)cc1 | -
COc1ccc(S(=O)(=O)N2CN3CCN(C3)C2)cc1 | -
CC(C(=O)Nc1ccc(S(=O)(=O)N2CCCC2)cc1)N(C)CC(=O)Nc1cccc(F)c1 (configuration not stated) | -
CN1C(=O)C(c2cn(C)c3ccccc23)(c2cn(C)c3ccccc23)c2ccccc21 | -
CC(C)c1ccc(NC(=O)OC2CCC23CCC(c2ccccc2)CC3)cc1 (configuration not stated) | -
O=Nc1ccc(Cl)cn1 | -
Cc1cccc(Cn2cc(COC(=O)N3CCOCC3)nn2)c1 | -
C#CCN1C(=O)[C@]2(NCCc3c2[nH]c2ccc(OC)cc32)c2ccccc21 | -
